# From PubChem BioAssay (EPA / NIEHS)
# The source made the active and inactive calls. How the source made its calls: active means hit-call score of the fitted dose curve at least 0.9, where 1 is the maximum; inactive means score below 0.9.
# Legend:
# [1] = read-out: Transforming growth factor beta 1 (TGFb1), TGFB1 (gene 7040); assay: BSK_KF3CT_TGFb1: BioMAP Diversity Plus: KF3CT Assay for Transforming growth factor beta 1 (TGFb1) Biomarker Activity (AID 2283072); details: primary human keratinocytes with fibroblasts; actives raise or lower the signal
# How it was run: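 Human keratinocyte/foreskin fibroblast co-culture; TGF-b1 measured by ELISA 24 h after dosing, fitted bidirectionally versus DMSO. Cytotoxicity checked in parallel cultures by total protein (SRB staining, 560 nm).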
# [2] = read-out: C-C motif chemokine 2 (Homo sapiens) (UniProt P13500); assay: BSK_KF3CT_MCP1: BioMAP Diversity Plus: KF3CT Assay for Monocyte Chemoattractant Protein 1 (MCP1/CCL2) Biomarker Activity (AID 2283073); details: primary human keratinocytes with fibroblasts; actives raise or lower the signal
# How it was run: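 Human keratinocyte plus foreskin fibroblast primary co-culture exposed to chemical for 24 h. MCP-1 levels measured by ELISA. Bidirectional curve fitting relative to DMSO negative control as baseline.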
# [3] = read-out: Matrix Metallopeptidase 9 (MMP9), MMP9 (gene 4318); assay: BSK_KF3CT_MMP9: BioMAP Diversity Plus: KF3CT Assay for Matrix Metallopeptidase 9 (MMP9) Biomarker Activity (AID 2283074); details: primary human keratinocytes with fibroblasts; actives raise or lower the signal;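 on AC50: MMP9 protein level quantified by ELISA in the co-culture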
# How it was run: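 Human keratinocyte and foreskin fibroblast co-culture exposed to chemicals for 24 h; MMP9 biomarker measured by ELISA, bidirectional fitting relative to DMSO; cytotoxicity tracked by SRB total protein staining in parallel cultures.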
# [4] = read-out: urokinase plasminogen activator (uPA), PLAU (gene 5328); assay: BSK_KF3CT_uPA: BioMAP Diversity Plus: KF3CT Assay for urokinase plasminogen activator (uPA) Biomarker Activity (AID 2283075); details: primary human keratinocytes with fibroblasts; actives raise or lower the signal
# How it was run: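 Primary human keratinocyte/foreskin fibroblast co-culture exposed to chemical; uPA measured by ELISA at 24 h. Bidirectional fit versus DMSO, with parallel SRB total-protein staining for cytotoxicity.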
# [5] = read-out: CD40, CD40 (gene 958); assay: BSK_LPS_CD40: BioMAP Diversity Plus: LPS Assay for CD40 Biomarker Activity (AID 2283076); details: primary human HUVEC with PBMC; actives raise or lower the signal
# How it was run: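 Primary human umbilical vein endothelial cells co-cultured with peripheral blood mononuclear cells, LPS-stimulated, were dosed with chemical and read 24 h later. CD40 levels were measured by ELISA and fitted bidirectionally against DMSO as negative control and baseline.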
# [6] = read-out: E-selectin (Homo sapiens) (UniProt P16581); assay: BSK_LPS_Eselectin: BioMAP Diversity Plus: LPS Assay for Eselectin Biomarker Activity (AID 2283077); details: primary human HUVEC with PBMC; actives raise or lower the signal
# How it was run: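 Human umbilical vein endothelial cells co-cultured with peripheral blood mononuclear cells under LPS stimulation; E-selectin measured by ELISA 24 h after chemical dosing. Activity fitted bidirectionally against DMSO as negative control and baseline.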
# [7] = read-out: Interleukin-8 (IL8), CXCL8 (gene 3576); assay: BSK_LPS_IL8: BioMAP Diversity Plus: LPS Assay for Interleukin-8 (IL8) Biomarker Activity (AID 2283078); details: primary human HUVEC with PBMC; actives raise or lower the signal
# How it was run: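 Human umbilical vein endothelial cells co-cultured with PBMC were stimulated with LPS; IL-8 levels were measured by ELISA 24 h after chemical dosing. Activity was fitted bidirectionally against DMSO as negative control and baseline.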
# [8] = BSK_LPS_PGE2: BioMAP Diversity Plus: LPS Assay for Prostaglandin E2 (PGE2) Biomarker Activity (AID 2283082); details: primary human HUVEC with PBMC; actives raise or lower the signal;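 on AC50: secreted prostaglandin E2 measured by ELISA in LPS-stimulated co-culture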
# How it was run: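 HUVEC plus human PBMC co-culture stimulated with LPS; secreted PGE2 quantified by ELISA 24 h after chemical dosing. Activity fitted bidirectionally against DMSO baseline; parallel SRB staining (0.1% SRB after 10% TCA fixation, 560 nm) flags overt cytotoxicity.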
# [9] = read-out: Tissue Factor, F3 (gene 2152); assay: BSK_LPS_TissueFactor: BioMAP Diversity Plus: LPS Assay for Tissue Factor Biomarker Activity (AID 2283084); details: primary human HUVEC with PBMC; actives raise or lower the signal
# How it was run: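 Human umbilical vein endothelial cells co-cultured with peripheral blood mononuclear cells were dosed and stimulated with LPS. Cell-surface CD142 was quantified by ELISA at 24 h. Activity was fitted bidirectionally against DMSO baseline.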
# [10] = read-out: Tumor necrosis factor (Homo sapiens) (UniProt P01375); assay: BSK_LPS_TNFa: BioMAP Diversity Plus: LPS Assay for Tumour Necrosis Factor alpha (TNFa) Biomarker Activity (AID 2283085); details: primary human HUVEC with PBMC; actives raise or lower the signal
# How it was run: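 Human umbilical vein endothelial cells co-cultured with PBMC and stimulated with LPS. TNFa was measured by ELISA 24 h after chemical dosing, fitted bidirectionally relative to DMSO.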
# [11] = read-out: Vascular cell adhesion molecule 1 (VCAM1), VCAM1 (gene 7412); assay: BSK_LPS_VCAM1: BioMAP Diversity Plus: LPS Assay for Vascular cell adhesion molecule 1 (VCAM1) Biomarker Activity (AID 2283086); details: primary human HUVEC with PBMC; actives raise or lower the signal
# How it was run: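 Human umbilical vein endothelial cells co-cultured with PBMC and stimulated with LPS; VCAM-1 measured by ELISA 24 h after dosing. Bidirectional curve fitting against DMSO baseline; cytotoxicity tracked in parallel by SRB total-protein staining.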
# [12] = read-out: CD38, CD38 (gene 952); assay: BSK_SAg_CD38: BioMAP Diversity Plus: SAg Assay for CD38 Biomarker Activity (AID 2283087); details: primary human HUVEC with PBMC; actives raise or lower the signal
# How it was run: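 Human HUVEC plus PBMC co-culture stimulated with superantigen; CD38 measured by ELISA 24 h after chemical dosing. Fluorescence read-out, bidirectional fit against DMSO; cytotoxicity tracked in parallel by SRB and Alamar Blue.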
# [13] = read-out: CD69, CD69 (gene 969); assay: BSK_SAg_CD69: BioMAP Diversity Plus: SAg Assay for CD69 Biomarker Activity (AID 2283089); details: primary human HUVEC with PBMC; actives raise or lower the signal
# How it was run: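 Endothelial/PBMC co-culture; chemical added; 24 h incubation; CD69 ELISA with fluorescence detection; bidirectional fit vs DMSO.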
# [14] = read-out: Monocyte Chemoattractant Protein-1 (MCP1), CCL2 (gene 6347); assay: BSK_SAg_MCP1: BioMAP Diversity Plus: SAg Assay for Monocyte Chemoattractant Protein-1 (MCP1) Biomarker Activity (AID 2283090); details: primary human HUVEC with PBMC; actives raise or lower the signal
# How it was run: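 MCP-1 levels in the endothelial–PBMC SAg co-culture were quantified by ELISA at 24 h post-dosing; both increases and decreases versus DMSO scored. Cytotoxicity monitored by SRB total protein in parallel cultures.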
# [15] = read-out: Monocyte Chemoattractant Protein-1 (MCP1), CCL2 (gene 6347); assay: BSK_LPS_MCP1: BioMAP Diversity Plus: LPS Assay for Monocyte Chemoattractant Protein-1 (MCP1) Biomarker Activity (AID 2283081); details: primary human HUVEC with PBMC; actives raise or lower the signal;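 on AC50: secreted MCP-1 protein quantified by ELISA in culture supernatant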
# How it was run: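 HUVEC plus PBMC co-culture (human primary cells, LPS system) exposed to test chemical for 24 h; MCP-1 measured by ELISA. Bidirectional curve fitting against DMSO baseline; parallel SRB total-protein staining flags overt cytotoxicity.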
# [16] = read-out: Macrophage colony-stimulating factor (MCSF), CSF1 (gene 1435); assay: BSK_LPS_MCSF: BioMAP Diversity Plus: LPS Assay for Macrophage colony-stimulating factor (MCSF) Biomarker Activity (AID 2283083); details: primary human HUVEC with PBMC; actives raise or lower the signal
# How it was run: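 Human umbilical vein endothelial cells co-cultured with peripheral blood mononuclear cells were exposed to compound for 24 h. M-CSF levels were measured by ELISA, and bidirectional curve fitting used DMSO as the negative control and baseline.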
# [17] = BSK_LPS_SRB: Viability Assessment in the BioMAP Diversity Plus: LPS Assay (AID 2283079); details: primary human HUVEC with PBMC;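 further: total protein by sulforhodamine B absorbance as a cytotoxicity measure; measured one day after compound addition; fitted in both directions against DMSO so loss or gain of signal counts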
# How it was run: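 Human umbilical vein endothelial cells co-cultured with PBMC (LPS system) were dosed for 24 h. Total protein was stained with 0.1% sulforhodamine B after 10% TCA fixation, read at 560 nm, and fitted bidirectionally against DMSO baseline.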
# [18] = read-out: CD40, CD40 (gene 958); assay: BSK_SAg_CD40: BioMAP Diversity Plus: SAg Assay for CD40 Biomarker Activity (AID 2283088); details: primary human HUVEC with PBMC; actives raise or lower the signal
# How it was run: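 Human umbilical vein endothelial cells co-cultured with PBMC; CD40 levels measured by ELISA with fluorescence read-out 24 h after chemical dosing. Gain or loss of signal fitted bidirectionally against DMSO baseline.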
# Tumor necrosis factor (Homo sapiens), sequence (P01375 whole entry, looked up): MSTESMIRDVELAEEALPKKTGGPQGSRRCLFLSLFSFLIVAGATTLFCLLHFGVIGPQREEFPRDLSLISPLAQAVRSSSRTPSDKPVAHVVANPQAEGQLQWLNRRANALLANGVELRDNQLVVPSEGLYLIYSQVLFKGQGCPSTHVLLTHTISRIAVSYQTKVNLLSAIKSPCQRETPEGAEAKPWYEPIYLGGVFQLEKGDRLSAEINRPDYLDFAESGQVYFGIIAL
# E-selectin (Homo sapiens), sequence (P16581 whole entry, looked up): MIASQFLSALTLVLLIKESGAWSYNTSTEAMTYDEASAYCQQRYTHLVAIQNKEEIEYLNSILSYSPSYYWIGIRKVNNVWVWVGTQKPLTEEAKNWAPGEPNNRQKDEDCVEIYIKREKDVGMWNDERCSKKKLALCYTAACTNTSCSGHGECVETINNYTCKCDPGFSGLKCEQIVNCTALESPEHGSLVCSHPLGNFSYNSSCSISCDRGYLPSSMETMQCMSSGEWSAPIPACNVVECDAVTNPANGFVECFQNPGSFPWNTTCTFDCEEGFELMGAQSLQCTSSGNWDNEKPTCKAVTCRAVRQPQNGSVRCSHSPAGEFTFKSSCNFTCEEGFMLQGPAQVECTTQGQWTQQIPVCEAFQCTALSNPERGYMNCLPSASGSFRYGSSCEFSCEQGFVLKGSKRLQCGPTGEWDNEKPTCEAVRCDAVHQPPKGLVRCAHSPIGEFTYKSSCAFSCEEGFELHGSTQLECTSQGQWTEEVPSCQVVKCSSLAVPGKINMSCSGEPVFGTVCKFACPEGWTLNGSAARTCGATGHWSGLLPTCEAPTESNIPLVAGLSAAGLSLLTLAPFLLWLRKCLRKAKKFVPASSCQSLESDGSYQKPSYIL
compound,measurement,setting,value
c1ccc2cc(Nc3ccc(Nc4ccc5ccccc5c4)cc3)ccc2c1,outcome,[1],inactive
same,outcome,[2],inactive
same,outcome,[3],inactive
same,outcome,[4],inactive
same,outcome,[5],inactive
same,outcome,[6],inactive
same,outcome,[7],inactive
same,outcome,[8],inactive
same,outcome,[9],inactive
same,outcome,[10],inactive
same,outcome,[11],inactive
same,outcome,[12],inactive
same,outcome,[13],inactive
same,outcome,[14],inactive
Oc1c(Cl)cc(Cl)c(Cl)c1Cc1c(O)c(Cl)cc(Cl)c1Cl,AC50,[1],2.81 µM (active)
same,AC50,[2],5.44 µM (active)
same,AC50,[3],0.74 µM (active)
same,AC50,[4],2.99 µM (active)
same,AC50,[5],6.43 µM (active)
same,AC50,[6],22.8 µM (active)
same,AC50,[7],15.3 µM (active)
same,AC50,[15],32.5 µM (active)
same,outcome,[8],inactive
same,AC50,[9],27.7 µM (active)
same,AC50,[10],20 µM (active)
same,AC50,[11],22.6 µM (active)
same,AC50,[12],2.31 µM (active)
same,AC50,[14],5.46 µM (active)
CCCCCC(C=O)=Cc1ccccc1,outcome,[1],inactive
same,AC50,[2],28.8 µM (active)
same,AC50,[3],34.5 µM (active)
same,AC50,[4],35.9 µM (active)
same,AC50,[5],33.3 µM (active)
same,AC50,[6],31.1 µM (active)
same,outcome,[7],inactive
same,AC50,[8],34 µM (active)
same,AC50,[16],33.3 µM (active)
same,outcome,[9],inactive
same,outcome,[10],inactive
same,AC50,[11],30.4 µM (active)
same,outcome,[12],inactive
same,outcome,[14],inactive
C=C(C)C(=O)OCCOCCOCCOC(=O)C(=C)C,outcome,[1],inactive
same,outcome,[2],inactive
same,outcome,[3],inactive
same,AC50,[4],3.97 µM (active)
same,outcome,[5],inactive
same,outcome,[6],inactive
same,outcome,[7],inactive
same,outcome,[17],inactive
same,outcome,[8],inactive
same,outcome,[9],inactive
same,outcome,[10],inactive
same,outcome,[11],inactive
same,outcome,[12],inactive
same,outcome,[14],inactive
CC(=O)c1c(C)c([N+](=O)[O-])c(C(C)(C)C)c([N+](=O)[O-])c1C,outcome,[1],inactive
same,outcome,[2],inactive
same,outcome,[3],inactive
same,outcome,[4],inactive
same,outcome,[5],inactive
same,outcome,[6],inactive
same,outcome,[7],inactive
same,outcome,[8],inactive
same,outcome,[16],inactive
same,outcome,[9],inactive
same,outcome,[10],inactive
same,outcome,[11],inactive
same,outcome,[12],inactive
same,outcome,[18],inactive
same,outcome,[14],inactive
COc1cc(Cl)c(OC)cc1N,outcome,[1],inactive
same,outcome,[2],inactive
same,outcome,[3],inactive
same,outcome,[4],inactive
same,outcome,[5],inactive
same,outcome,[6],inactive
same,outcome,[7],inactive
same,outcome,[15],inactive
same,outcome,[8],inactive
same,outcome,[9],inactive
same,outcome,[10],inactive
same,outcome,[11],inactive
same,outcome,[12],inactive
same,outcome,[18],inactive
same,outcome,[14],inactive
